The source of these data is PubChem BioAssay AID435009 (The Scripps Research Institute Molecular Screening Center, 2010).

The structures appear in SMILES notation. Active and inactive are the calls of the source. No rule for the calls is given here. Bounds are passed on as bounds.

A short description of the experiment: xanthine oxidase inhibitors, late-stage follow-up, NOX1 inhibitor project, biochemical, IC50, set 2 (AID 435009). Conditions: Xanthine oxidase enzyme assay, ROS/superoxide detection.
As for `Cc1cc(Cl)ccc1NC(=S)NNC(=S)Nc1ccc(F)cc1`, the IC50 was 3300 nM (active).
The result for `CN(C)c1ccc(/C=N/Nc2c(Cl)cncc2Cl)cc1` reads > 5000 nM (inactive); that for `CN(C)c1ccc(NC(=O)Nc2ccc(OCc3ccccc3)cc2)cc1`, 1300 nM (active); that for `Oc1c(Br)cc(/C=N/Nc2c(Cl)cncc2Cl)cc1Br`, > 5000 nM (inactive).
The result for `COc1cc(-c2nc(-c3ccccc3)c(-c3ccccc3)[nH]2)cc(OC)c1O` reads 900 nM (active).
With `FC(F)(F)c1ccc2c(c1)Nc1ccccc1S2` the figure was 5000 nM (active); with `Fc1ccc(NC(=S)NNC(=S)Nc2ccccc2)cc1`, 500 nM (active); with `COc1cc(-c2nc(-c3ccccc3)c(-c3ccccc3)[nH]2)ccc1O`, 10 nM (active).
Consider `CSc1ccc(NC(=O)Nc2ccc(N(C)C)cc2)cc1`, for which the IC50 is 1200 nM (active).

As a reminder, the IC50 is the concentration needed to halve the response being measured.
